{"source": "PubChem BioAssay AID488922", "about": "(Johns Hopkins Ion Channel Center, 2010)", "note": "Out of some 310,000 compounds screened, about 3,800 (1.2%) were called active.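 How the source made its calls: active means ratio B-score over 3 SD below the library mean, with starting fluorescence within 5 SD of its mean; inactive means the rest, inconclusive results apart.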 Many of the other results were omitted from the sample, so actives are more common in it than they were."}
{"target": "Potassium channel subfamily K member 9 (Homo sapiens) (UniProt Q9NPC2)", "sequence (Q9NPC2 whole entry, looked up)": "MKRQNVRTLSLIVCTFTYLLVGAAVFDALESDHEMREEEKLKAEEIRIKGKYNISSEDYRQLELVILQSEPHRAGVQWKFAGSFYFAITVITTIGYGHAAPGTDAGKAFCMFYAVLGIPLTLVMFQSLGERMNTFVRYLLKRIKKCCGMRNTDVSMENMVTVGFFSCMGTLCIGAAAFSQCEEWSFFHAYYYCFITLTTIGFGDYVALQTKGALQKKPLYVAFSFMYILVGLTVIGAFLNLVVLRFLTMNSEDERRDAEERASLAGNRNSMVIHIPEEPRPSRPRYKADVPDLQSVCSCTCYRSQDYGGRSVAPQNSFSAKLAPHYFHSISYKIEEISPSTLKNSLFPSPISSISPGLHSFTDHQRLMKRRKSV", "test": "KCNK9 potassium channel inhibitors, primary screen, HEK293 cells, thallium flux (AID 488922);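 on B-score: negative B-score means less thallium flux so channel inhibition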", "settings": "HEK293 KCNK9, FluxOR thallium flux fluorescence, at 10 µM; stronger effect = lower value"}
{"smiles": "O=C(c1cccc(S(=O)(=O)N2CCCC2)c1)N(Cc1ccco1)C1CCS(=O)(=O)C1", "note": "(stereo not given)", "B-score": "inactive"}
{"smiles": "Cc1nn(-c2ccccc2)c(Cl)c1/C=N/NC(=O)c1nn(C)cc1[N+](=O)[O-]", "B-score": "inactive"}
{"smiles": "CCc1ccc(C(CNc2nc(C(F)(F)F)nc3ccccc23)N(C)C)cc1", "note": "(stereo not given)", "B-score": "inactive"}
{"smiles": "CCOC(=O)C1=C(c2ccccc2)O/C(=C(/C(=O)OC)C(F)(F)F)S1", "B-score": "inactive"}
{"smiles": "CCNC(=S)N(CCc1c(C)[nH]c2ccc(C)cc12)Cc1ccco1", "B-score": "inactive"}
{"smiles": "O=c1oc2ccccc2cc1-c1csc(Nc2ccc(O)cc2)n1", "B-score": "inactive"}
{"smiles": "O=C(CSC1CC(=O)N(CCc2ccccc2)C1=O)Nc1ccc(Cl)cc1", "note": "(stereo not given)", "B-score": "inactive"}
{"smiles": "COc1ccccc1CC(=O)NCCc1c[nH]c2ccccc12", "B-score": "inactive"}
{"smiles": "CCOC(=O)[C@@H]1[C@H]2COc3cc(OC)ccc3[C@H]2N2C(=O)N(c3ccc(F)cc3)C(=O)[C@]12C", "B-score": "inactive"}
{"smiles": "CCCCC(=O)Nc1ccccc1N1CCN(c2ccc(F)cc2)CC1", "B-score": "-13.2 (active)"}
{"smiles": "CCc1ccccc1NC1c2ccccc2C(=O)N1c1cccnc1", "note": "(stereo not given)", "B-score": "inactive"}
{"smiles": "CCOC(=O)c1c(NC(=O)CNC2CCCc3ccccc32)sc(C(N)=O)c1C", "note": "(stereo not given)", "B-score": "inactive"}
{"smiles": "Cc1nn(Cc2ccccc2Cl)c(C)c1NC(=O)Cn1nc([N+](=O)[O-])c(Cl)c1C", "B-score": "inactive"}
{"smiles": "CN(C)C(=O)c1ccc2c(c1)C1C3CCC(C3)C1C(c1ccccc1)N2", "note": "(stereo not given)", "B-score": "inactive"}
{"smiles": "COCCCn1c(SCC(=O)Nc2oc(C)c3c(C)n[nH]c(=O)c23)nc2sc3c(c2c1=O)CCC3", "B-score": "inactive"}
{"smiles": "N/C(=N\\S(=O)(=O)c1ccc(Cl)cc1)N1CCOCC1", "B-score": "inactive"}
{"smiles": "COC(=O)Cc1ccc(N(Cc2ccccc2F)S(=O)(=O)c2ccc(Br)cc2)cc1", "B-score": "-6.88 (active)"}
{"smiles": "CCOC(=O)Cc1cc(=O)[nH]c(=O)[nH]1", "B-score": "-8.45 (active)"}
{"smiles": "O=C(CNC1CCCCC1)NCC1(c2ccccc2)CCCC1", "B-score": "-7.46 (active)"}
{"smiles": "O=C(CN1C(=O)S/C(=C\\c2ccccc2Cl)C1=O)NC1C=CS(=O)(=O)C1", "note": "(stereo not given)", "B-score": "inactive"}
{"smiles": "CCc1ccc(N(CC)c2ncnc3nc[nH]c23)cc1", "B-score": "inactive"}
{"smiles": "CCc1cccc(C)c1N(C(=O)Cn1c(CO)nc2ccccc21)C(C)COC", "note": "(stereo not given)", "B-score": "-9.35 (active)"}
{"smiles": "COc1cc(OC)cc(-c2cc3nc(C4CCN(C(=O)OC(C)(C)C)CC4)cc(=O)n3[nH]2)c1", "B-score": "inactive"}
{"smiles": "CCOc1ccc(C(C)C)cc1S(=O)(=O)n1nc(C)cc1C", "B-score": "-10.1 (active)"}
{"smiles": "CN1C(=O)/C(=C/C=C2\\SCCN2C)OC1=S", "B-score": "inactive"}
{"smiles": "CCn1c(=O)n(CC)c2cc(N3CCCC3)c(NC(=O)c3ccccc3Br)cc21", "B-score": "inactive"}
{"smiles": "CCN(C(=O)COc1ccc(C(=O)c2ccccc2)cc1)c1ccccc1", "B-score": "-8.43 (active)"}
{"smiles": "O=C1c2ccccc2C2=Nc3ccccc3SC(c3ccccc3F)C12", "note": "(stereo not given)", "B-score": "-9.81 (active)"}
{"smiles": "Cc1ccc(C(=O)NC2CCN(C(=O)Nc3ccc(F)cc3)CC2)cc1", "B-score": "inactive"}
{"smiles": "NC(=O)c1c(NC(=O)c2ccccc2)sc2c1CCCC2", "B-score": "inactive"}
{"smiles": "COc1cc(C(=S)N2CCOCC2)cc(OC)c1OC(=O)c1cc([N+](=O)[O-])cc([N+](=O)[O-])c1", "B-score": "inactive"}
{"smiles": "CCO[C@H]1OC(C(=O)NCc2ccccc2)=C[C@@H](c2coc3ccccc3c2=O)[C@@H]1CCCO", "B-score": "inactive"}
{"smiles": "O=C(C1CCN(C2CCN(Cc3ccc4cc(F)ccc4n3)CC2)CC1)N1CCCC1", "B-score": "inactive"}
{"smiles": "Cc1c(C(=O)NC2CCCCC2)oc2ccccc12", "B-score": "inactive"}
{"smiles": "Cc1ccc(C(=O)N(CC(=O)NC2CCCC2)c2ccc(F)cc2)s1", "B-score": "inactive"}
{"smiles": "CCc1ccccc1NC(=O)CCOc1ccccc1", "B-score": "inactive"}
{"smiles": "Fc1ccc(Cn2nnnc2C(c2cccs2)N2CCCCCC2)cc1", "note": "(stereo not given)", "B-score": "-13.1 (active)"}
{"smiles": "O=C(/C=C/c1cccc(C(F)(F)F)c1)N1CCN(c2ccccn2)CC1", "B-score": "inactive"}
{"smiles": "C=CCSc1nc(Cc2ccc(Cl)cc2)nc2ccccc12", "B-score": "inactive"}
{"smiles": "O=C(NCc1cc(F)cc(C(F)(F)F)c1)C1CCC(=O)N(C2CCCC2)C1", "note": "(stereo not given)", "B-score": "inactive"}
{"smiles": "COc1ccc(-c2nc3n(c(=O)c2C#N)CCS3)c(OC)c1", "B-score": "inactive"}
{"smiles": "Cn1nc(-c2ccccc2)c(CSc2cccc(Cl)c2)c1Cl", "B-score": "-8.39 (active)"}
{"smiles": "O=C(NC1CCC(O)CC1)c1ccccc1OCc1ccc(F)cc1", "note": "(stereo not given)", "B-score": "inactive"}
{"smiles": "O=C(Cc1ccc2c(c1)CCCC2)Nc1ccccc1Cl", "B-score": "inactive"}
{"smiles": "CCOC(=O)/C(=N\\Nc1cc(Cl)ccc1Cl)N1CCN(C)CC1", "B-score": "inactive"}
{"smiles": "COc1cccc(-c2ccc(SCC(=O)N3CCN(c4ccccc4)CC3)nn2)c1", "B-score": "inactive"}
{"smiles": "CC1(C)CC(=O)C=C(N2CCCC2)C1", "B-score": "inactive"}
{"smiles": "COc1ccc(C(=O)CSc2nc(C)cc(C)n2)cc1[N+](=O)[O-]", "B-score": "inactive"}
{"smiles": "COc1cccc(OC)c1C(=O)Nc1sc2c(c1C(N)=O)CCCC2", "B-score": "-11.2 (active)"}
{"smiles": "NC(=O)c1ccc(NC(=O)COC(=O)c2c3c(nc4ccccc24)/C(=C\\c2ccc4c(c2)OCO4)CCC3)cc1", "B-score": "inactive"}
{"smiles": "CC1CCN(S(=O)(=O)c2nnc(NC(=O)COc3ccccc3F)s2)CC1", "B-score": "inactive"}
{"smiles": "CCCn1c(C(O)c2cc(OC)ccc2OC)nc2ccccc21", "note": "(stereo not given)", "B-score": "inactive"}
{"smiles": "O=C(Oc1ccccc1C(=S)N1CCCCC1)c1cc([N+](=O)[O-])cc([N+](=O)[O-])c1", "B-score": "inactive"}
{"smiles": "CC(C)(C)n1nnnc1C(c1cccs1)N(Cc1cccnc1)CC1CCCO1", "note": "(stereo not given)", "B-score": "inactive"}
{"smiles": "COc1cc(CCC(=O)N2CCN(c3ccccc3Cl)CC2)cc(OC)c1OC", "B-score": "inactive"}
{"smiles": "Cc1cccc(NC(=O)CSc2nnc(CCCCCNC(=O)OC(C)(C)C)o2)c1C", "B-score": "inactive"}
{"smiles": "CCCCNS(=O)(=O)c1ccc2nc(SCC(=O)Nc3cc(C)cc(C)c3)[nH]c2c1", "B-score": "inactive"}
{"smiles": "COC(=O)Nc1ncc(CN2CCCCC2)s1", "B-score": "inactive"}
{"smiles": "COc1ccc(-n2ncc3c2CC(C)(C)CC3NC(=O)CCc2c(C)noc2C)cc1", "note": "(stereo not given)", "B-score": "inactive"}
{"smiles": "COc1ccccc1NC(=O)C1=C(C)Nc2nc3ccccc3n2C1c1cccs1", "note": "(stereo not given)", "B-score": "inactive"}
{"smiles": "Cc1ccc(C)c(OCCC(=O)OCC(=O)c2ccc3c(c2)NC(=O)CO3)c1", "B-score": "inactive"}
{"smiles": "CCN(C(=O)COC(=O)c1cc(NS(=O)(=O)c2ccc(Cl)c([N+](=O)[O-])c2)ccc1O)C1CCCCC1", "B-score": "inactive"}
{"smiles": "COc1cccc(CC2(CO)CCCN(Cc3ccc(OC(F)F)cc3)C2)c1", "note": "(stereo not given)", "B-score": "inactive"}
{"smiles": "CCOC(=O)c1ccc(S(=O)(=O)N(CCO)Cc2cc3cc(OC)c(OC)cc3[nH]c2=O)cc1", "B-score": "inactive"}
{"smiles": "O=C(CSc1ccccc1)Nc1cc(Cl)ccc1Oc1ccccc1", "B-score": "-8.08 (active)"}
